Source: PubChem BioAssay
Compounds with a hit are over-represented: about 5% of the library has one in this group of screens.
AI-2 QS modul = modulators of Vibrio harveyi AI-2 quorum sensing system | Vibrio harveyi JMH597 AI-2 luminescence/OD600 ratio, 9 h; stronger effect = lower value; strain lacks LuxN and CqsS sensors; 0 = neutral-control median | activity change, % at 7.5 µM | 300,000 compounds, 0.4% hits | AID 2094; in the data active = activity change below about -75%, passing the limit was not always enough; inconclusive = no clear call, values can overlap the other calls;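 also: luminescence divided by OD600 gain over 9 h not by final OD600 alone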
CHT PAM = human CHT allosteric activation. 310,000 compounds, 0.49% hits. AID 488977. CHT-expressing cells, membrane potential dye, choline EC20; stronger effect = higher value; LV-AA mutant CHT in HEK293 cells. B-score at 10 µM;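 active = initial fluorescence not abnormally high and integrated response B-score, plate-corrected, over 3 SD above library mean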
Target sequence (Q9GZV3 whole entry, looked up): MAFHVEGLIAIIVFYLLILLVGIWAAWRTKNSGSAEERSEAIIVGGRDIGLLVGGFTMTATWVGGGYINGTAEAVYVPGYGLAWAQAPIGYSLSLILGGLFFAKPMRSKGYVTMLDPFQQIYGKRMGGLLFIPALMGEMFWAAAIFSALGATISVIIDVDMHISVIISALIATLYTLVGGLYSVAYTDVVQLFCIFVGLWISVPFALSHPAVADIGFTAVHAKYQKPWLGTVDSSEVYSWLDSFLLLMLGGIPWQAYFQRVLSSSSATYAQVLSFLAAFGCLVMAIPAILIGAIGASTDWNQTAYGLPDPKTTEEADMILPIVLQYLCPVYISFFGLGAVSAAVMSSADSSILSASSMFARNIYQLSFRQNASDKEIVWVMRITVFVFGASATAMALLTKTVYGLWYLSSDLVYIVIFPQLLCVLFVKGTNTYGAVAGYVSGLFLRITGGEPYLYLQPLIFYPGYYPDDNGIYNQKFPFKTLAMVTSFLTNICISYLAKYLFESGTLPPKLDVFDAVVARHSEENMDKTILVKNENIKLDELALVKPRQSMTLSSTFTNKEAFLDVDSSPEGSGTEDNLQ
PREPL inh = inhibits the human prolyl oligopeptidase-like enzyme | recombinant PREPL, fluorescence polarization activity-based probe | 320,000 compounds, 0.68% hits | Q4J6C6 | inhibition, % at 5.96 µM | AID 2751; in the data active = inhibition above about 43%;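 also: 0% = enzyme with DMSO and 100% = wells lacking enzyme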
CHT block = human CHT choline transport inhibition. CHT-expressing cells, membrane potential dye, choline response; stronger effect = lower value. B-score at 10 µM. 310,000 compounds, 0.86% hits;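 active = B-score over 3 SD under the library average, and starting fluorescence ratio not unusually high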;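 also: choline stimulus applied at its EC90 after an EC20 pre-addition; B-score computed on integrated fluorescence ratio after choline addition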
ALR inh = blocks human ALR sulfhydryl oxidase activity | P55789 | purified ALR, DTT oxidation, H2O2 HRP-luminol luminescence | inhibition, % (no concentration beside the values) | 290,000 compounds, 3.8% hits | AID 485317;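 active = mean replicate inhibition above about 79%, with every replicate also reaching it, limit read from the data; inconclusive = only one of the two criteria met; inactive = mean below limit and not every replicate reaching it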
CHT inh conf = human CHT inhibition, confirmatory screen. AID 493221. CHT activity remaining % of control (stronger effect = lower value), % at 10 µM. shares compounds with CHT block. 2,400 compounds, 70% hits. CHT-expressing cells, choline membrane potential dye; LV-to-AA substituted CHT, HEK293 cells;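 active = choline transporter activity left, mean of duplicates at 10 µM, below buffer-only control mean minus 3 SD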;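 also: depolarization triggered by choline at its EC90 following an EC20 pre-addition; 0% = hemicholinium-3 full block and 100% = buffer-only control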
HEK293 MPD ctr = counter-screen for CHT inhibitors: effect in parental HEK293 cells; shares compounds with CHT block; membrane potential dye, choline response; active = decrease or increase beyond buffer ±3SD; membrane potential ratio readout (active if shifted either direction beyond buffer ±3SD; no single direction) at 10 µM; 2,400 compounds, 4% hits;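 also: parental cells lack the transporter so any hit is non-specific; ratio is peak minus trough fluorescence over baseline after EC90 choline challenge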
* = called active by the depositor; i = inactive; ? = inconclusive; / = no result given.

SMILES	AI-2 QS modul	CHT PAM	PREPL inh	CHT block	ALR inh	CHT inh conf	HEK293 MPD ctr
Cc1ccc(C)c(OCC(=O)Nc2ccc(S(=O)(=O)Nc3ccccn3)cc2)c1C	15.7	i	-4.1	-7.2*	-5.6	59.2%*	i
COc1ccc(N2CCN(CCS(=O)(=O)c3cc(Cl)ccc3Cl)CC2)cc1	/	/	8.1	/	/	/	/
CCc1ccccc1-n1nnc(-c2ccccc2)n1	-1.6	i	-23.0	-5.45*	-0.1	i	i
CCN(CC(=O)Nc1ccc2c(c1)CCC2)Cc1nc2ccccc2c(=O)[nH]1	24.3	i	-50.5	-5.06*	/	i	i
O=C(COc1ccc(Cl)cc1Cl)N1CCNC1=O	/	/	7.6	/	/	/	/
Cc1nnc(SC(C)C(=O)Nc2sc3c(c2C#N)CCCC3)[nH]c1=O (stereo unspecified)	16.0	i	9.6	-5.16*	20.6	64.9%*	i
Cc1ccc(C(=O)COC(=O)CNC(=O)COc2ccccc2C)cc1C	15.6	i	-41.7	i	-47.0	/	/
CC[N+]1(CC)CC2=Cc3c(ccc4ccccc34)C(C)C2C1 (stereo unspecified)	10.1	i	15.0	-5.97*	-58.7	60.4%*	i
Fc1ccccc1COc1ccc(Br)cc1CNCc1ccncc1	9.3	i	-11.4	-5.48*	-6.9	70.1%*	i
CC(C)(C)C(=O)Nc1scc(-c2ccc(-c3ccccc3)cc2)c1C(=O)O	6.7	i	7.3	-7.45*	50.3	36.5%*	i
C/C(CCC(=O)O)=N/Nc1ccc([N+](=O)[O-])cc1[N+](=O)[O-]	5.3	i	26.5	i	-1.9	/	/
COc1cc(/C=C2/S/C(=N/S(=O)(=O)Cc3ccccc3)NC2=O)c([N+](=O)[O-])cc1OC	3.0	i	14.9	-6.29*	29.5	37.3%*	i
COc1ccccc1C(=O)CSc1nccn1C	3.6	i	6.2	i	/	/	/
COc1ccc(-c2nc(-c3cccs3)c(-c3cccs3)[nH]2)cc1O	15.7	i	27.1	-7.22*	99.4*	69.8%*	i
O=C(O)c1ccc(/C=C2\COc3ccccc3C2=O)cc1	-1.5	i	-5.3	-6.76*	51.5	33.4%*	i
O=C(NC(=O)c1ccccc1O)c1ccc2c(c1)CCO2	/	i	5.0	i	43.6	/	/
Cc1cc(C)c(S(=O)(=O)N2CCCOC2CNC(=O)C(=O)NCCc2c[nH]c3ccccc23)c(C)c1 (stereo unspecified)	20.1	i	19.9	i	-11.0	/	/
CCCNC(=O)C(Cc1cccc(OC)c1)NC(=O)c1ccc(C(C)(C)C)cc1 (stereo unspecified)	/	/	-1.0	/	-4.5	/	/
Cc1ccc(-c2csnn2)cc1	-9.7	i	0.2	i	2.4	/	/
COc1cc2c(cc1OC)C(c1cccs1)N(C(=O)c1cccnc1)CC2 (stereo unspecified)	27.1	i	-1.5	-5.74*	-10.6	i	i
CCCCCCCCCCCCN1[C@@H](CC(=O)O)c2cc(C(F)(F)F)ccc2S1(=O)=O	-20.3	i	0.9	-7.29*	98.2*	43.6%*	i
CCC(C)NC(=O)[C@@H]1CSC2c3ccccc3C(=O)N21 (stereo partly specified)	13.6	i	0.9	i	-8.0	/	/
Cc1cccc(NS(=O)(=O)c2cccc(C(=O)NCC(c3ccco3)N3CCCCC3)c2)c1 (stereo unspecified)	17.0	i	-11.6	-6.65*	-2.6	13.8%*	i
CNc1nc(SC)n(C)c(=O)c1N=O	14.6	i	7.0	i	-6.1	/	/
CSc1nnc(-c2sccc2OCc2ccccc2)n1C	16.3	i	-5.0	-7.27*	-0.4	54.8%*	-9.55*
Cc1ccc(NC(=O)CN2C(=O)N/C(=C/c3ccco3)C2=O)cc1	-7.6	i	8.3	i	7.7	/	/
